Experimental data: PubChem BioAssay (NCATS)
Several values for one entry are separate records, joined by “and”; a condition that tells them apart may be missing. Equal values may be shown once. Inconclusive results are not listed. Entries that show only a call come without a potency. Unmarked numbers belong to inactive results. Activity calls are given as the source filed them. Calls come from the whole dose curve; as a rule, active = well fitted cell-killing curve with a large enough effect; inconclusive = small, poorly fitted or top-dose-only effect, or effect the other way; inactive = no such curve, though single readings can be large or run the other way.

How the values were obtained:
[1] = Viability qHTS for spleen associated tyrosine kinase inhibitor (SYKi) naive MV4-11 cells (AID 1963823); note: nearly all actives have a fitted effect of over 40% in size
Procedure, shortened: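 Compounds were dispensed acoustically onto plates, MV4-11 cells (SYKi-naive) added at 500 per well, and plates incubated 72 hr at 37 C. CellTiter-Glo was added and luminescence measured after 10 min.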

[2] = Viability qHTS for spleen associated tyrosine kinase inhibitor (SYKi) drug resistant MV4-11 cells (AID 1963824); note: nearly all actives have a fitted effect of over 35% in size
Procedure, shortened: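 CellTiter-Glo luminescence, read 10 min after reagent addition, reports viability after a 72 hr compound exposure. Cells are an MV4-11 line made resistant to SYK inhibition, seeded at 500 per well onto compound-containing plates.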
Potency is the fitted concentration of half-maximal effect.

SMILES | Potency [1] | Potency [2] | viability (% of control) [1] | viability, % of control [2]
CC(/C=C/C1=CC2=CC(=O)C(C)(O)C(O)C2=CO1)=C\C(C)CCO (stereo not given) | inactive | inactive |  | 
C[C@@H]1O[C@@H](O[C@H]2[C@H](O[C@H]3[C@H](O[C@H]4CC[C@@]5(C)C(CC[C@]6(C)C5CC=C5[C@@H]7CC(C)(C)C[C@@H](O)[C@]7(C)CC[C@]56C)[C@@]4(C)CO)O[C@H](C(=O)O)[C@@H](O)[C@@H]3O)O[C@H](CO)[C@H](O)[C@@H]2O)[C@H](O)[C@H](O)[C@H]1O (stereo not given in full) |  |  | 74.1% [at 9.25 µM] | 80.3% [at 9.25 µM]
C=C(C)C(=O)O[C@H]1[C@H]2C(=C)C(=O)O[C@@H]2C[C@@H](C)[C@@H]2O[C@@H]2C(=O)[C@](C)(O)[C@@H]1OC(C)=O | 2 µM (active) | 1.59 µM (active) |  | 
O=C(O)C[C@H]1CCC(=O)[C@@H]1C/C=C\CCOC1OC(CO)C(O)C(O)C1O (stereo not given in full) | inactive | inactive |  | 
Cc1ccc(-c2nn(C(C)(C)C)c3ncnc(N)c23)cc1 | 3.66 µM (active) | 8.2 µM (active) |  | 
CC(=O)C1(C)CCC2C3C=C(C)C4=CC(=O)CCC4(C)C3CCC21C (stereo not given) | 5.8 µM (active) | 7.31 µM (active) |  | 
CC1(C)[C@@H](O[C@H]2O[C@H](C(=O)O)[C@@H](O)[C@H](O)[C@H]2O[C@@H]2O[C@H](C(=O)O)[C@@H](O)[C@H](O)[C@H]2O)CC[C@]2(C)[C@H]3C(=O)C=C4[C@@H]5C[C@@](C)(C(=O)O)CC[C@]5(C)CC[C@@]4(C)[C@]3(C)CC[C@@H]12 | inactive | inactive |  | 
CC(=O)OCC1=C[C@H](O)[C@@H]2C(C(=O)O)=CO[C@@H](O[C@@H]3O[C@H](CO)[C@@H](O)[C@H](O)[C@H]3O)[C@H]12 | inactive | inactive |  | 
COc1c2c(c(C)c3c1C(=O)OC3)OC1(C)CC(O)C34OC(O)(CCC3(C)C1C2)OC4(C)C (stereo not given) | inactive | inactive |  | 
OC[C@H]1O[C@@H](O[C@H]2[C@H](OCCc3ccccc3)O[C@H](CO)[C@@H](O)[C@@H]2O)[C@H](O)[C@@H](O)[C@@H]1O | inactive | inactive |  | 
CCOC(=O)C1=CCCCC1S(=O)(=O)Nc1ccc(F)cc1Cl (stereo not given) | 20.9 µM (active) | 16.6 µM (active) |  | 
COc1cc(-c2cc(-c3cccc(O)c3)cnc2N)cc(OC)c1OC | 11.6 µM (active) | 9.2 µM (active) |  | 
CCCCc1nc2cc(/C=C/C(=O)NO)ccc2n1CCN(CC)CC | 411 nM (active) and 525 nM (active) | 291 nM (active) and 468 nM (active) |  | 
C=C1CCC[C@]2(C)CC[C@@H](C(=C)C(=O)O)[C@H](O)[C@@H]12 | inactive | inactive |  | 
CCOC(=O)c1ccc(N(C)c2csc(-c3ccccc3)n2)cc1 | inactive | inactive |  | 
Cc1c[nH]c2nccc(Oc3c(F)cc(Nc4cc(Cl)nc(N)n4)cc3F)c12 | 0.517 µM (active) | 0.731 µM (active) |  | 
COC(=O)C1=CO[C@@H](O[C@@H]2O[C@H](CO)[C@@H](O)[C@H](O)[C@H]2O)[C@@H]2[C@@H](C)[C@@H](OC(=O)/C=C/c3ccccc3)[C@@H](O)[C@H]12 | inactive | inactive |  | 
CCN(CC)Cc1cccc(/C=C/c2nc3ccc(F)cc3c(=O)n2-c2ccccc2Cl)n1 | 11.6 µM (active) | 9.2 µM (active) |  | 
Nc1ncnc2c1ncn2CCNCCCCCO | inactive | inactive |  | 
Cn1cnc2c(NCc3ccccc3)nc(NCCO)nc21 | inactive | inactive |  | 
CCOc1ccc(Cc2nc(-c3c(C)nc4ccccn34)cs2)cc1 | 0.0366 µM (active) | 0.0184 µM (active) |  | 
OC[C@@]1(O)CO[C@@H](OC[C@H]2O[C@@H](OCc3ccccc3)[C@H](O)[C@@H](O)[C@@H]2O)[C@@H]1O | inactive | inactive |  | 
C=CC(C)(O)CC/C=C(\C)C(=O)OC1C(O)C(CO)OC(OC(=O)C23CCC(C)(C)CC2C2=CCC4C5(C)CCC(OC6OC(COC7OCC(OC(C)=O)C(O)C7OC7OC(COC(C)=O)C(O)C(O)C7OC(C)=O)C(O)C(O)C6OC6OCC(O)C(O)C6O)C(C)(C)C5CCC4(C)C2(C)C(O)C3O)C1OC1OCC(OC2OCC(O)C(OC3OCC(O)C(O)C3O)C2O)C(O)C1O (stereo not given) | 0.631 µM (active) | 1.78 µM (active) |  | 
C[C@@H]1O[C@@H](O[C@@H]2[C@@H](O)[C@H](O[C@@H]3[C@@H](O)[C@@H](O)[C@H](O[C@H]4[C@H](OC(=O)[C@]56CCC(C)(C)C[C@H]5C5=CCC7[C@@]8(C)C[C@H](O)[C@H](O[C@@H]9O[C@H](C(=O)O)[C@@H](O)[C@H](O)[C@H]9O)[C@@](C)(CO)C8[C@H](O)C[C@@]7(C)[C@]5(C)CC6)OC[C@H](O)[C@@H]4O)O[C@H]3C)OC[C@H]2O)[C@H](O)[C@H](O)[C@H]1O (stereo not given in full) |  |  | 78.4% [at 9.25 µM] | 89.9% [at 9.25 µM]
OCC1=C[C@@H](O)[C@@H]2C=CO[C@@H](O[C@@H]3O[C@H](CO)[C@@H](O)[C@H](O)[C@H]3O)[C@H]12 | inactive | inactive |  | 
CC(=O)Nc1cccc2c1c(Sc1ccc(Cl)cc1)c(C)n2CC(=O)O | inactive | inactive |  | 
CCN(CC)CC1CCN(c2ncc3ncnc(Nc4ccc(F)c(Cl)c4)c3n2)CC1 | 2.91 µM (active) | 2.91 µM (active) |  | 
O=C(O)CCc1cc2ccoc2cc1O[C@@H]1O[C@H](CO[C@@H]2OC[C@](O)(CO)[C@H]2O)[C@@H](O)[C@H](O)[C@H]1O | inactive | inactive |  | 

SMILES | Potency [1] | Potency [2] | viability (% of control) [1] | viability, % of control [2]
CNc1cc2c(Nc3cccc(Br)c3)ncnc2cn1 | 18.4 µM (active) | 23.1 µM (active) |  | 
COC(=O)/C=C/C(=O)N(O)CCCCNCc1ccc(COC(=O)Nc2cccc3ccccc23)cc1 | 7.31 µM (active) | 6.51 µM (active) |  | 
C=C1C(O)C(O)C2(CC3C(C)=CCC4C(C)(C(=O)O)CCCC34C)OC2C1O (stereo not given) | inactive | inactive |  | 
O=C(Nc1ccn(Cc2c(F)cccc2C(F)(F)F)n1)c1c(F)cccc1F |  |  | 72.8% [at 9.25 µM] | 91.5% [at 9.25 µM]
CCC(=O)c1cc(-c2ccc(Cl)cc2)n(-c2ccc(S(N)(=O)=O)cc2)c1C | 20.6 µM (active) | 16.4 µM (active) |  | 
COc1ccc2c3c1O[C@H]1C[C@@H](O)C=C[C@@]31CCN(C)C2 | inactive | inactive |  | 
C/C(=C\CCC(C)CCO)C(=O)OC1(C)CCC2C(C(=O)O)=COC(OC3OC(CO)C(O)C(O)C3O)C21 (stereo not given) | inactive | inactive |  | 
CC(=O)N1CCc2ccc(O)c(OC3OC(COC4OCC(O)(CO)C4O)C(O)C(O)C3O)c2C1Cc1ccc(O)cc1 (stereo not given) | inactive | inactive |  | 
CCNc1nc2c(ncn2[C@H]2C[C@H](O)[C@@H](CO)O2)c(=O)[nH]1 | inactive | inactive |  | 
C=C1[C@H](OC(C)=O)[C@H]2[C@@H](OC(C)=O)[C@](C)(OC(C)=O)C[C@]2(OC(C)=O)C(=O)[C@H](C)/C=C/C(C)(C)C(=O)[C@H](OC(=O)C(C)C)[C@H]1OC(C)=O | inactive | inactive |  | 
C/C(=C/CCC(CO)C1CCC2(C)C3CCC4C(C)(C)C(OC5OC(CO)C(O)C(O)C5O)CC(O)C45CC35CCC12C)COC1OC(CO)C(O)C(O)C1O (stereo not given) | inactive | inactive |  | 
CN1CCN(c2cc3c(nn2)Oc2ccccc2N3C)CC1 | inactive | inactive |  | 
CC1(C)CCC[C@@]2(C)[C@H]1[C@H](O)C=C(CO)[C@]2(O)CO | inactive | inactive |  | 
[N-]=[N+]=N[C@]1(CO)O[C@@H](n2ccc(=O)[nH]c2=O)[C@@H](O)[C@@H]1O | inactive | inactive |  | 
N#Cc1ccc(-c2ccc(S(=O)(=O)Nc3cccc(N)n3)cc2)cc1 | 8.2 µM (active) | 7.31 µM (active) |  | 
C=CC(=O)Nc1ccc(CN2C(=O)N(c3cc(OC)cc(OC)c3)Cc3cnc(Nc4ccc(N5CCN(C)CC5)cc4)nc32)cc1 | 1.16 µM (active) | 1.3 µM (active) |  | 
O=C(Nc1nc2ccc([N+](=O)[O-])cc2s1)C1CCCCC1 | 20.6 µM (active) | 18.4 µM (active) |  | 
Cc1ccc(C)c(NS(=O)(=O)c2cc(C(=O)Nc3ccccc3-c3ccccc3)ccc2C)c1 | 23.1 µM (active) | 16.4 µM (active) |  | 
O=C(O[C@H]1[C@H](Oc2ccc(O)cc2CO)O[C@H](CO)[C@@H](O)[C@@H]1O)c1ccccc1 | inactive | inactive |  | 
Cc1cc(-c2ccc(/C=C3\SC(=Nc4ccc(Cl)c(C(=O)O)c4)NC3=O)o2)c([N+](=O)[O-])cc1C | inactive | inactive |  | 
C1CCC[C@H]2CCCN3CC[C@@H](CCCCCC[C@@H]4CCCN5CC[C@@H](CC1)O[C@@H]45)O[C@@H]23 |  |  | 90.7% [at 0.177 µM] | 87.9% [at 0.177 µM]
CC(=O)O[C@@H]1CC[C@@]2(C)[C@H](CC[C@@H]3[C@@H]2C[C@H](OC(C)=O)[C@]2(C)[C@@H](C(C)=O)CC[C@@H]32)C1 | 8.2 µM (active) | 8.2 µM (active) |  | 
CN(C)CC(c1ccc(O)cc1)C1(O)CCCCC1 (stereo not given) | inactive | inactive |  | 
CC(=O)[C@@H]1C[C@H](C(C)(C)O[C@@H]2O[C@H](CO)[C@@H](O)[C@H](O)[C@H]2O)CC[C@@]2(CO)OC(=O)C[C@@H]12 | inactive | inactive |  | 
CN1CCN(Cc2ccc(NC(=O)Cc3ccc(Oc4cc(NC(=O)C5CC5)ncn4)cc3)cc2C(F)(F)F)CC1 | inactive | inactive |  | 
CC1(CCC(=O)O)C(=O)C=CC23CC4CC(OC4(C)C2O)C13 (stereo not given) | inactive | inactive |  | 
CC1(C)CC[C@]2(C(=O)OC3OC(CO)C(O)C(O)C3O)CC[C@]3(C)C(=CCC4[C@@]5(C)CC[C@H](OC6OC(C(=O)O)C(O)C(OC7OC(CO)C(O)C(O)C7O)C6O)C(C)(C)C5CC[C@]43C)C2C1 (stereo not given in full) |  |  | 77.3% [at 9.25 µM] | 96.9% [at 9.25 µM]
